A number with no mark means an inactive call. Records with an inconclusive call do not appear. Entries that show only a call come without a potency. Calls of active or inactive are those of the source. Unless noted, the call rests on the fitted dose curve; in most records, active means well fitted curve in the direction sought with a large enough effect in the repeat runs; inconclusive means weak or mixed curves; inactive means no such curve, though single readings can be large; an effect the other way counts as inactive or inconclusive.
Tests used:
[1] = Human pregnane X receptor (PXR) small molecule agonists, qHTS cell viability counter screen (AID 1346977); details: PXR-Luc HepG2 viability, CellTiter-Fluor, 24 h; series mostly up to 92.4 µM; further: nearly all actives have a fitted effect of over 50% in size
Summary of the method: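 PXR-Luc HepG2 cells (2,000/well, 5% charcoal-stripped FBS) preincubated 5 hr, then exposed to compounds 24 hr at 37 C. Viability read in the same wells by CellTiter-Fluor fluorescence, reagent added at 23 hr, 1 hr incubation.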

[2] = Caspase-3/7 induction in HepG2 cells by small molecules, qHTS assay (AID 1346978); details: HepG2 caspase-3/7 activation, Caspase-Glo luminescence, 17 h; series mostly up to 92.4 µM; further: nearly all actives have a fitted effect of over 15% in size
Summary of the method: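 Wild-type HepG2 cells (2,000/well) were settled 5 h at 37 C, 5% CO2, then exposed to compounds in DMSO for 17 h. Caspase-3/7 activity was read by luminescence 30 min after adding Caspase-Glo 3/7 reagent at room temperature.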

[3] = Caspase-3/7 induction in CHO-K1 cells by small molecules, qHTS assay (AID 1346980); details: CHO-K1 caspase-3/7 induction, Caspase-Glo luminescence, 17 h; series mostly up to 92.4 µM; further: nearly all actives have a fitted effect of over 15% in size
Summary of the method: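 Wild-type cells were seeded at 1,500 per well and settled 5 hr at 37 C, 5% CO2, then exposed to DMSO-dissolved compounds for 17 hr. Caspase-Glo 3/7 reagent was added, and luminescence was read after 30min at room temperature.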

[4] = Caspase-3/7 induction in HepG2 cells by small molecules, qHTS cell viability counter screen (AID 1346981); details: CellTiter-Fluor fluorescence, 17 h; series mostly up to 92.4 µM; further: nearly all actives have a fitted effect of over 30% in size
Summary of the method: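 Treatment of HepG2 cells with DMSO-delivered compounds ran 16 hr at 37 C following a 5-hr pre-incubation of 2,000 cells/well. CellTiter-Fluor fluorescence, read after 1 hr, served as the viability measure in a qHTS format.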

[5] = molecular target: Nuclear receptor subfamily 1 group I member 2 (Homo sapiens) (UniProt O75469); assay: Human pregnane X receptor (PXR) small molecule agonists, qHTS assay (AID 1346982); details: PXR-Luc HepG2, CYP3A4 luciferase reporter, 24 h; series mostly up to 92.4 µM; further: nearly all actives have a fitted effect of over 35% in size; further: potency means the concentration at half of the fitted maximal effect
Sequence of Nuclear receptor subfamily 1 group I member 2 (Homo sapiens) (O75469 whole entry, looked up): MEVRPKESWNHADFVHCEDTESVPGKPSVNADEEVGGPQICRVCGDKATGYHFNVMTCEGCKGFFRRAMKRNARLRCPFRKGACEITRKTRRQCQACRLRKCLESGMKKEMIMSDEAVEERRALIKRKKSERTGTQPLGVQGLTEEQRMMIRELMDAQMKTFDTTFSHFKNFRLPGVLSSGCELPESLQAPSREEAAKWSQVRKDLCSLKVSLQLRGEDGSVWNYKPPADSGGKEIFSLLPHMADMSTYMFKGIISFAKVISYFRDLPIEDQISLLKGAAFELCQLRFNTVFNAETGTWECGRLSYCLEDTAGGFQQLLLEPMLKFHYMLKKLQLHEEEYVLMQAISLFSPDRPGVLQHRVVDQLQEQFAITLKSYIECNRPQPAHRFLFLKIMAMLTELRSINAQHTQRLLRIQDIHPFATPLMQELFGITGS
Summary of the method: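 Stable HepG2 line reporting PXR-mediated CYP3A4 expression via luciferase. Treatment: 24 hr with compounds in DMSO at 37 C. Detection: ONE-Glo luminescence.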

[6] = molecular target: Acetylcholinesterase (Homo sapiens) (UniProt P22303); assay: Acetylcholinesterase (AChE) small molecule antagonists: colormetric cell-based qHTS assay (AID 1347395; calls by dose curve; further: nearly all actives have a fitted effect of over 30% in size); details: SH-SY5Y cells AChE activity, colorimetric (Ellman); series mostly up to 115 µM
Sequence of Acetylcholinesterase (Homo sapiens) (P22303 whole entry, looked up): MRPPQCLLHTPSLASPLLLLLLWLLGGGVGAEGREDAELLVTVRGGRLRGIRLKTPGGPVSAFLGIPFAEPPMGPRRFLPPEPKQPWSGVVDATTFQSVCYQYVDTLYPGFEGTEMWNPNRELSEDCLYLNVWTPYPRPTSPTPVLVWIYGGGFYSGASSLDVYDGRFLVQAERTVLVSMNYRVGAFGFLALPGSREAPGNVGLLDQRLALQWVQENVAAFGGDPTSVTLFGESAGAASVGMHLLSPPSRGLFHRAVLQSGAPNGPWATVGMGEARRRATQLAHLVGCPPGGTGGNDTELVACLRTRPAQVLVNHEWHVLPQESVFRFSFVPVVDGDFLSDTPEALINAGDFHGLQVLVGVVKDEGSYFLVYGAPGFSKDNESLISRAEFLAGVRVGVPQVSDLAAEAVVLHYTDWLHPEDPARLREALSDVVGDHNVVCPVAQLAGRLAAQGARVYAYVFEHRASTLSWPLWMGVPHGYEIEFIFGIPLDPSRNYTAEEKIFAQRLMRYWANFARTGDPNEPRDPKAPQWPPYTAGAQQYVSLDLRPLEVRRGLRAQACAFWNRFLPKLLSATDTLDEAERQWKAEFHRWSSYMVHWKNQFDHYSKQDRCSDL
Summary of the method: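 SH-SY5Y cells attached overnight, exposed to compound 30 min at 37 C, then given DTNB/acetylthiocholine; after 90 min at 37 C, colorimetric thiocholine read gives cellular AChE activity.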

[7] = molecular target: Acetylcholinesterase (Homo sapiens) (UniProt P22303); assay: Acetylcholinesterase (AChE) small molecule antagonists: fluorescence cell-based qHTS assay (AID 1347398; calls by dose curve; further: nearly all actives have a fitted effect of over 50% in size); details: SH-SY5Y cells; Potency: AChE activity; outcome: AChE activity; series mostly up to 115 µM
Summary of the method: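 Using neuroblastoma SH-SY5Y cells as the enzyme source, test chemicals are preincubated 30 min at 37 C; AChE-driven acetylthiocholine cleavage is then quantified by thiocholine-dependent Thiolite Green fluorescence after 40 min at room temperature.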

[8] = molecular target: Acetylcholinesterase (Homo sapiens) (UniProt P22303); assay: Acetylcholinesterase (AChE) small molecule antagonists: enzyme-based qHTS assay with human liver microsomes (AID 1347399; calls by dose curve; further: nearly all actives have a fitted effect of over 60% in size); details: Potency: qHTS inhibition; outcome: qHTS inhibition; series mostly up to 115 µM
Summary of the method: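 Recombinant human AChE (50 mU/mL in the enzyme mix) and human liver microsomes (0.25 mg/mL final) were preincubated with compound and NADPH (0.25 mg/mL final) for 30 min at 37 C. Acetylthiocholine/DTNB was then added; thiocholine was read colorimetrically after 10 min at room temperature.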

[9] = molecular target: Cytochrome P450 2D6 (Homo sapiens) (UniProt P10635); assay: Cytochrome P450 Family 2 Subfamily D Member 6 (CYP2D6) small molecule antagonists: luciferase reporter qHTS assay (AID 1671196); details: P450-Glo CYP2D6 enzyme assay, luciferin luminescence, 1 h; series mostly up to 115 µM; further: nearly all actives have a fitted effect of over 50% in size
Sequence of Cytochrome P450 2D6 (Homo sapiens) (P10635 whole entry, looked up): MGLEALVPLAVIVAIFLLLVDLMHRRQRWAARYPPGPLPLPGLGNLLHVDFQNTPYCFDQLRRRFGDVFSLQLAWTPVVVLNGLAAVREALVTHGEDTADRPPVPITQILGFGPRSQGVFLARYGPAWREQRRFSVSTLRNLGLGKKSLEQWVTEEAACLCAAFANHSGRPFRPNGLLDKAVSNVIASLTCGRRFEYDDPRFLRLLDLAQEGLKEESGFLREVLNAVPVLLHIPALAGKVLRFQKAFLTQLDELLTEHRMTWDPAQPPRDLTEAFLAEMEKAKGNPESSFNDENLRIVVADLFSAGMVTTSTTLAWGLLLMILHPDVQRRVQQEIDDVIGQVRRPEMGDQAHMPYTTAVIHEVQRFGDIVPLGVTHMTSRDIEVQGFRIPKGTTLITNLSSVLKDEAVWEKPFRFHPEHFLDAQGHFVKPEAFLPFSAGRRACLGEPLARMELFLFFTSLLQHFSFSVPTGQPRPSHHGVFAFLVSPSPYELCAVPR
Summary of the method: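 Chemicals tested for interference with CYP2D6 activity; proluciferin substrate, NADPH regeneration, 1 h at room temperature, luminescent detection.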

[10] = molecular target: Cytochrome P450 2C19 (Homo sapiens) (UniProt P33261); assay: Cytochrome P450 Family 2 Subfamily C Member 19 (CYP2C19) small molecule antagonists: luciferase reporter qHTS assay (AID 1671197); details: P450-Glo CYP2C19 enzyme, luciferin luminescence, 1 h; series mostly up to 115 µM; further: nearly all actives have a fitted effect of over 65% in size; further: potency means the concentration at half of the fitted maximal effect
Sequence of Cytochrome P450 2C19 (Homo sapiens) (P33261 whole entry, looked up): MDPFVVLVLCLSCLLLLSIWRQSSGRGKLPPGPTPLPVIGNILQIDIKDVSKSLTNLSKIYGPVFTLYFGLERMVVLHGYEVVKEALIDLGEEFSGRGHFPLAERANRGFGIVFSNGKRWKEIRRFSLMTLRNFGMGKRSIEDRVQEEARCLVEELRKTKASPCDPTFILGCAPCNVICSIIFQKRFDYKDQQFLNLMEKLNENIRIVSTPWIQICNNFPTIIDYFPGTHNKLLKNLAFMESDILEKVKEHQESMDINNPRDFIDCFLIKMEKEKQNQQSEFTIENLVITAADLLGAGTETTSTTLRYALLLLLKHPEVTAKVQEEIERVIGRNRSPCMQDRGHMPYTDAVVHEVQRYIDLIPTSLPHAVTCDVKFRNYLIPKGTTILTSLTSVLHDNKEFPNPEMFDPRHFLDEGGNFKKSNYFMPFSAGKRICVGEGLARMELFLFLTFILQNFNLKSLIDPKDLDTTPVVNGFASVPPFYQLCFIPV
Summary of the method: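 CYP2C19 P450-Glo, 1536-well qHTS. Cpd + enzyme/proluciferin substrate 10 min RT; + NADPH regen, 37C 1 h; stop with luciferin detection reagent, 20 min RT, luminescence (RLU). Pos ctrl ketoconazole.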

[11] = molecular target: Cytochrome P450 2C9 (Homo sapiens) (UniProt P11712); assay: Cytochrome P450 Family 2 Subfamily C Member 9 (CYP2C9) small molecule antagonists: luciferase reporter qHTS assay (AID 1671198); details: P450-Glo CYP2C9 enzyme assay, luciferin luminescence; series mostly up to 115 µM; further: nearly all actives have a fitted effect of over 50% in size; further: potency means the concentration at half of the fitted maximal effect
Sequence of Cytochrome P450 2C9 (Homo sapiens) (P11712 whole entry, looked up): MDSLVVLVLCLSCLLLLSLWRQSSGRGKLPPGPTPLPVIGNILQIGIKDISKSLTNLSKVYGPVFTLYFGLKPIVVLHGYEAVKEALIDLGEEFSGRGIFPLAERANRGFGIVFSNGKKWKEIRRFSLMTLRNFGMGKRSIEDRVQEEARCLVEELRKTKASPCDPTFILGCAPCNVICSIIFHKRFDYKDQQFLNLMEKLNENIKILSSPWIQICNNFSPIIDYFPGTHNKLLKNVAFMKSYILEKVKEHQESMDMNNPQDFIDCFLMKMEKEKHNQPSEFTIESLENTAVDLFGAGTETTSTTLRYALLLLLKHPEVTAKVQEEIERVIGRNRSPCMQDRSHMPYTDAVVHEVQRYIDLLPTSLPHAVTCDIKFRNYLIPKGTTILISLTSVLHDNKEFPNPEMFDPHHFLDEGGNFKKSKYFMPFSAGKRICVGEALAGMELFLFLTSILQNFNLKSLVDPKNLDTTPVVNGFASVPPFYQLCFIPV
Summary of the method: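 CYP2C9 activity was measured with a P450-Glo proluciferin substrate. Enzyme–substrate mix was held with compound for 10 min at room temperature, then NADPH regeneration solution was added for 1 h at 37C. Luciferin product was read as luminescence.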

[12] = molecular target: Voltage-gated inwardly rectifying potassium channel KCNH2 (Homo sapiens) (UniProt Q12809); assay: Human Ether-a-go-go-Related Gene (hERG) channel small molecule antagonists: fluorescence cell-based qHTS assay (AID 1671200); details: hERG-U2OS cells, FluxOR thallium flux fluorescence; series mostly up to 76.8 µM
Sequence of Voltage-gated inwardly rectifying potassium channel KCNH2 (Homo sapiens) (Q12809 whole entry, looked up): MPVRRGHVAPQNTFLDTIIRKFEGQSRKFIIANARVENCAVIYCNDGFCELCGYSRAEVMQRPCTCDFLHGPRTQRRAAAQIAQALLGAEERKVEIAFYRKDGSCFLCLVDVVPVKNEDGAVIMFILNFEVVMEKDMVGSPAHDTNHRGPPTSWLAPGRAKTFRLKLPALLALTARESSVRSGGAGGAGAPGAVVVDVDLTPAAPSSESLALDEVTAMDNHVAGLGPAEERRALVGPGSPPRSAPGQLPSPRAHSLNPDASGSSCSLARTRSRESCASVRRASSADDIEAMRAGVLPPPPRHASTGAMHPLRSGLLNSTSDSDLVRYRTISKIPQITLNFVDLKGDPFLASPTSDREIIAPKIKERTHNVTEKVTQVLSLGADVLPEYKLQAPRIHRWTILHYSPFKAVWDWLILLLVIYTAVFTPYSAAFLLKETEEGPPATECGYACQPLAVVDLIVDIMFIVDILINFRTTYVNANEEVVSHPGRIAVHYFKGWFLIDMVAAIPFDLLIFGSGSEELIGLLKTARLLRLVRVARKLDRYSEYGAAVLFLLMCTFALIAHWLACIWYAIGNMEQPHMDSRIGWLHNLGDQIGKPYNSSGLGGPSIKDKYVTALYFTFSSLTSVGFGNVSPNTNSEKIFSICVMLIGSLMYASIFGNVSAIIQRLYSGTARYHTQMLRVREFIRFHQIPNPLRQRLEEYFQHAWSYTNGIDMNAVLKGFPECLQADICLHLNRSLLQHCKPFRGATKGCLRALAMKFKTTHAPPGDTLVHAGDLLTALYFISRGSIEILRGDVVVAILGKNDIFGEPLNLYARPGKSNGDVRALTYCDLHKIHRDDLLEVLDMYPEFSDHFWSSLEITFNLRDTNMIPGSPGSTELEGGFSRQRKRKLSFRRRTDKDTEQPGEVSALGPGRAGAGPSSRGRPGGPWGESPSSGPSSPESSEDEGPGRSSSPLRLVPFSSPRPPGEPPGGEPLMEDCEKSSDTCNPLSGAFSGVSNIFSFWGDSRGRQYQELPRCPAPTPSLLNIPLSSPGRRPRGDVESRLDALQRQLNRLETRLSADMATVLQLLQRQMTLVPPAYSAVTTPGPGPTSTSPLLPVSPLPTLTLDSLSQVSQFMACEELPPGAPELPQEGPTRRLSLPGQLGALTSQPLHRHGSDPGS
Summary of the method: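 hERG-U2OS cells plated overnight at 37 C, loaded with FluxOR II dye 1 h at RT in dark; after 10 min, thallium stimulus added. Fluorescence (480/540 nm) read kinetically for 2 min at 1 s intervals.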

[13] = molecular target: Cytochrome P450 3A4 (Homo sapiens) (UniProt P08684); assay: Cytochrome P450 Family 3 Subfamily A Member 4 (CYP3A4) small molecule antagonists: luciferase reporter qHTS assay (AID 1671201); details: P450-Glo CYP3A4 enzyme, luciferin luminescence, 1 h; series mostly up to 115 µM; further: nearly all actives have a fitted effect of over 50% in size; further: potency means the concentration at half of the fitted maximal effect
Sequence of Cytochrome P450 3A4 (Homo sapiens) (P08684 whole entry, looked up): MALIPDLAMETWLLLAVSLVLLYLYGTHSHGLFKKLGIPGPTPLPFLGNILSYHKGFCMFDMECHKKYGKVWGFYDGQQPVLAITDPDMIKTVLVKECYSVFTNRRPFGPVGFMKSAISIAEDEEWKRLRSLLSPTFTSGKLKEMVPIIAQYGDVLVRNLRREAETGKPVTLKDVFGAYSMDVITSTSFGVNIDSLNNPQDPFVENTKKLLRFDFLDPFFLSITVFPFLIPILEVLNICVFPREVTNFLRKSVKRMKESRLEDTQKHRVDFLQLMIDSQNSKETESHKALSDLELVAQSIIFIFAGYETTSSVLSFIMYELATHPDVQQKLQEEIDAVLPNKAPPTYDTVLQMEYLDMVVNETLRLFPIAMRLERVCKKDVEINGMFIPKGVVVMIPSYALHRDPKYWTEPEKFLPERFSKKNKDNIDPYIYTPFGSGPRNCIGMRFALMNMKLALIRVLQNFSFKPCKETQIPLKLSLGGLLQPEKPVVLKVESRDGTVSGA
Summary of the method: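 P450-Glo CYP3A4 luminescent assay: compounds preincubated 10 min at room temperature with enzyme and proluciferin substrate, NADPH regeneration added, 1 h room-temperature reaction, stopped with luciferin detection reagent; luminescence read after 20 min. Ketoconazole positive control.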

[14] = molecular target: Acetylcholinesterase (Homo sapiens) (UniProt P22303); assay: Acetylcholinesterase (AChE) small molecule antagonists: enzyme-based qHTS assay (AID 1347397; calls by dose curve; further: nearly all actives have a fitted effect of over 55% in size); details: Potency: AChE enzyme activity inhibition; outcome: AChE enzyme activity inhibition; series mostly up to 115 µM
Summary of the method: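 Compound or DMSO vehicle was pin-transferred onto recombinant human AChE (50 mU/mL as dispensed) and left 30 min at room temperature. Acetylthiocholine with DTNB then started the reaction, read colorimetrically 10 min later.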

[15] = molecular target: Cytochrome P450 1A2 (Homo sapiens) (UniProt P05177); assay: Cytochrome P450 Family 1 Subfamily A Member 2 (CYP1A2) small molecule antagonists: luciferase reporter qHTS assay (AID 1671199); details: P450-Glo CYP1A2 enzyme, luciferin luminescence, 1 h; series mostly up to 115 µM; further: nearly all actives have a fitted effect of over 50% in size; further: potency means the concentration at half of the fitted maximal effect
Sequence of Cytochrome P450 1A2 (Homo sapiens) (P05177 whole entry, looked up): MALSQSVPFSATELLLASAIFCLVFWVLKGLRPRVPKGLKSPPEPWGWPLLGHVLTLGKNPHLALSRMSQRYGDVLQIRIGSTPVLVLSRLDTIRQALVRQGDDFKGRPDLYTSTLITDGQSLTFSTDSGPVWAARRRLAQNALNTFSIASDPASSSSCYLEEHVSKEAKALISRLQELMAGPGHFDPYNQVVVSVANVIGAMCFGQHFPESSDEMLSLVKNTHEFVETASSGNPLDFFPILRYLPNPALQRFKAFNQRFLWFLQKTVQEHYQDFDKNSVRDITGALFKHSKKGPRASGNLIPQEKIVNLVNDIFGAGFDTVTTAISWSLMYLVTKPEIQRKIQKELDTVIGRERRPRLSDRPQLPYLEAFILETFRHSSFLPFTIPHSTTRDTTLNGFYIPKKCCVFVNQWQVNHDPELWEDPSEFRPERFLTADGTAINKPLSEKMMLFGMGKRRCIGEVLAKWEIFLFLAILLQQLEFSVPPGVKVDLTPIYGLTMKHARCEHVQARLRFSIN
Summary of the method: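 Read-out is luminescence from luciferin detection reagent (20 min) proportional to CYP1A2 activity; compounds in DMSO preincubated 10 min with enzyme and proluciferin substrate, then NADPH regeneration solution, 1 h, room temperature.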

Row | SMILES | Potency [1] | outcome [2] | outcome [3] | Potency [4] | Potency [5] | Potency [6] | Potency [7] | Potency [8] | Potency [9] | Potency [10] | Potency [11] | Potency [12] | Potency [13] | Potency [14] | Potency [15]
1 | O=C(O)C(Br)(Br)Br | inactive | inactive | inactive | inactive | inactive | inactive | inactive | inactive | inactive | 31.7 µM (active) | inactive | inactive | inactive |  | 
2 | CC#Cc1cc(C)nc(Nc2ccccc2)n1 | inactive | inactive | inactive | inactive | 30.6 µM (active) | inactive |  | inactive |  | 35.5 µM (active) | 35.5 µM (active) | inactive | 63.2 µM (active) | inactive | 1.59 µM (active)
3 | Oc1ccc2c3c1O[C@H]1[C@@H](O)C=C[C@H]4[C@@H](C2)NCC[C@@]341 | inactive | inactive |  | inactive |  |  |  |  |  | inactive |  | inactive | inactive |  | inactive
4 | COC[C@@H](NC(C)=O)C(=O)NCc1ccccc1 | inactive | inactive | inactive | inactive | inactive | inactive | inactive | inactive | inactive | inactive | inactive |  | inactive |  | 
5 | O=c1[nH]oc2c1CCNC2 | inactive | inactive | inactive | inactive | inactive | inactive |  | inactive | inactive | inactive | inactive | inactive | inactive |  | inactive
